# Assay results as given in the supplement of paper PMC7156485.
# ± gives the standard deviation of the averaged measurements.
# Experiments:
# Conditions in all cases: concentration: 10 µM; 24 h
# HCC1569 [1] = test: cell number relative to DMSO (% of DMSO); higher = more cells (less growth inhibition / toxicity)
# Procedure, shortened: (§1)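 Cell number or H1.0 nuclear intensity appears as percent of the plate control, based on the median of replicates. Measurements came from HCC1569 and TDF cells exposed in triplicate to compounds at 10 µM for 24 h at 37 °C, then imaged in six fields per well at ×10. Positional effects were smoothed out of HCC1569 values.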
# TDF [2] = test: as above
# Procedure, shortened: as §1
# TDF [3] = test: H1.0 immunofluorescence intensity relative to DMSO (% of DMSO); higher = stronger H1.0 induction, active = 120 or more
# Procedure, shortened: as §1
# HCC1569 [4] = test: H1.0 immunofluorescence intensity relative to DMSO (% of DMSO); higher = stronger H1.0 induction, active = 140 or more
# Procedure, shortened: as §1
# 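Wherever H1.0 immunofluorescence intensity relative to DMSO is given: TDF is a line of transformed human dermal fibroblasts of mesenchymal origin.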
# 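Wherever cell number relative to DMSO is given: TDF denotes transformed human dermal fibroblasts of mesenchymal origin.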
SMILES,cell number (HCC1569 [1]),cell number (TDF [2]),H1.0 immunofluorescence intensity (TDF [3]),H1.0 immunofluorescence intensity (HCC1569 [4])
CC(COc1ccc(C=Cc2ccccc2)cc1)[N+](C)(C)C.[I-] (configuration not stated),95.6,84.6,107 (inactive),110 (inactive)
CC(C=CC1=C(C)CCCC1(C)C)=CC=CC(C)=CC(=O)O [13-cis Retinoic acid],98.1 ± 4.4,104 ± 2.9,92.9 (inactive),111 (inactive)
COC(=O)[C@H](Cc1ccc([N+](=O)[O-])cc1)NC(=O)c1cccc2ccccc12 [methyl (2S)-2-(1-naphthoylamino)-3-(4-nitrophenyl)propanoate],92.4,95,100 (inactive),101 (inactive)
CCNC(=O)C1OC(n2cnc3c(N)nc(NCCc4ccc(CCC(=O)O)cc4)nc32)C(O)C1O.Cl (configuration not stated),118,96,103 (inactive),102 (inactive)
COC(=O)C1=C(C#N)NC(C)=C(C(=O)OC(C)C)C1c1cccc([N+](=O)[O-])c1 (configuration not stated),89.8,97.4,98.2 (inactive),123 (inactive)
CCc1cccc(N(C)C(N)=Nc2cccc3ccccc23)c1.Cl,87.1,90,115 (inactive),95.9 (inactive)
"CC(C)(C)n1nc(Cc2cccc3ccccc23)c2c(N)ncnc21 [PP1 Analog II, 1NM-PP1]",82.1,103,93.1 (inactive),152 (active)
CSc1ccc2c(c1)N(CCC1CCCCN1C)c1ccccc1S2 (configuration not stated) [Thioridazine],102,102,105 (inactive),133 (inactive)
